According to PubChem BioAssay (NCI):
The panel holds about 79,000 compounds, 15% with a hit somewhere; the sample as a whole holds those more often. A number with no mark means an inactive call. No stated cut-off is given here; in the data, active means growth inhibition above about 70%; inactive means the rest. Where a SMILES comes first, the peptide text is derived from it. The star is where a group is joined. Cbz = O=C(OCc1ccccc1)*

Experiment: NCI Yeast Anticancer Drug Screen. Data for the mlh1 rad18 strain (AID 175)
Details: S. cerevisiae mlh1 rad18 strain growth inhibition; at 50.0 µM; hits give high values
Summary of the method: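 A repair-deficient yeast strain is exposed to test compound, and growth is scored relative to vehicle-treated controls.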
In the case of `O=C1c2ccccc2Cc2ccccc21`, the growth inhibition is reported as 7.55%. Molecule `O=[N+]([O-])C(C(Cl)=C(Cl)Cl)=C(N1CCCCC1)N1CCCCC1` has a growth inhibition of -13.9%. `CC1(C)C=Cc2c(cc(O)c3c(=O)c4cc(Cl)ccc4[nH]c23)O1` showed a growth inhibition of -12.1%. `CC(O)(C(=O)O)C(NC(=O)c1ccccc1)C(=O)O` (stereo not given) showed a growth inhibition of 2.45%. For `CC(C)COC(=O)c1cc(O)[nH]c(=O)c1`, the growth inhibition was -6.8%. `CCOC(=O)CCC(NC(=O)C(CCC(=O)O)NC(=O)OCc1ccccc1)C(=O)OCC` (stereo not drawn) (Cbz-Glu-Glu(OEt)-OEt; configuration not given here) showed a growth inhibition of 0.05%. `NC(C(=O)O)C1C=CCCC1` (stereo not given) gave a growth inhibition of 6.85%. With `CC1(C)OC(=O)ON(Cc2ccccc2)C1=O` the growth inhibition was -13.4%. Work on `CCOC(=O)C1=C(C(=O)c2ccc(OC)cc2)C(c2ccc(OC)c(OC)c2)C(C(=O)c2ccc(OC)cc2)=C(C(=O)OCC)N1` yielded a growth inhibition of -18.8%. `CN1CCc2sccc2C(c2ccccc2)O1` (stereo not given) showed a growth inhibition of -3.4%. Molecule `COc1ccc(N2C(=O)/C(=C\c3ccc(N(CCC#N)CCC#N)cc3)N=C2COc2ccccc2)cc1` has a growth inhibition of 1.3%. With `CCCC(C)C1(CC)NC(C)(C)CC(C)O1` (stereo not given) the growth inhibition was 1.2%. With `CC(C)COP(C)(=O)C(N)(C(F)(F)F)C(F)(F)F` (stereo not given) the growth inhibition was -12.4%. In the case of `N#CC1C(=O)NC(=O)C(C#N)C12CCCC2` (stereo not given), the growth inhibition is reported as 10.7%. Work on `O=c1oc2ccccc2c(O)c1[N+](=O)[O-]` yielded a growth inhibition of 3.65%. Work on `O=C1O[C@@H]2C3COC(O)[C@](O)(O3)[C@@H]2/C1=C\c1ccc(O)cc1` (stereo not given in full) yielded a growth inhibition of 9.4%. Molecule `CC(=O)/C(C)=C\C1C(C)=CCCC1(C)C` (stereo not given) has a growth inhibition of -5.85%. For `CCN(CC)c1ccc2c(c1)C(O)c1ccccc1-2` (stereo not given), the growth inhibition was 17.6%. Work on `CCN(CC)CCN(C)C(O)(C(=O)c1ccccc1)C1CCCC1` (stereo not given) yielded a growth inhibition of 32%. `C/C(Cc1ccccc1)=N\NS(=O)(=O)c1ccc(C)cc1` showed a growth inhibition of 34.6%. Work on `O=C1C(=S)Nc2cccc(F)c21` yielded a growth inhibition of 33%. For `CCOC(=O)NC(=Cc1ccccn1)c1ccc(Cl)cc1` (mixture of isomers), the growth inhibition was 28.6%. `O=C(Nc1cccc2ccccc12)OC1CCCC1` showed a growth inhibition of -28.6%. `CCCCCCC(C)C(C#N)C(=O)OCC` (stereo not given) showed a growth inhibition of -14.3%. For `CCCCNc1ccc([N+](=O)[O-])cc1[N+](=O)[O-]`, the growth inhibition was -0.6%. Molecule `CCCCOC(=O)C1(C(=O)OCCCC)CC1` has a growth inhibition of 3.55%. In the case of `C1CSCCSCCSCCS1`, the growth inhibition is reported as -11.9%. In the case of `CCN(CC)C(=N)N`, the growth inhibition is reported as -14.4%. Molecule `CC=C/C=C/[C@@H]1O[C@](O)([C@H](CC)C(=O)NC/C=C/C=C(\C)[C@@H](OC)[C@@H](C)[C@@H]2O[C@H](/C=C/C=C/C=C(\C)C(=O)c3c(O)cc[nH]c3=O)[C@H](O)[C@@H]2O)[C@H](O)[C@H](O)C1(C)C` has a growth inhibition of 15.6%. For `CCOC(=O)C(/C(=N\NC(=O)OC)C(=O)Nc1cc(OC)ccc1OC)c1cnc2ccccc2n1` (stereo not given), the growth inhibition was 0.7%. `[Cl][Pt+2][Cl].[NH-]C(CO)C([NH-])CO` (stereo not given) gave a growth inhibition of -61.5%. In the case of `Cn1nc(-c2ccccc2)c(C(=O)/C=C/c2ccc(F)cc2)c(N2CCCCC2)c1=O`, the growth inhibition is reported as 10.2%. Molecule `NC(=O)c1ccc2c(ccc3ccccc32)c1` has a growth inhibition of -2.75%. For `CC12CCC(=O)C=C1CCC1C2C(=O)CC2(C)C1CCC2(O)C(=O)Cn1c(=O)[nH]cc(F)c1=O` (stereo not given), the growth inhibition was 2.3%. `COC12OCCN(C)C1=CC(=O)C1N=NCC12` (stereo not given) showed a growth inhibition of 7.55%. `O=C(N/N=C/c1ccccc1)c1c(F)c(F)c(F)c(F)c1F` showed a growth inhibition of 0.6%. For `O=C/C=C/N=c1ccn(O)cc1`, the growth inhibition was 2.1%. Work on `COC(=O)CCCC(NC(=O)c1ccc([N+](=O)[O-])cc1)C(=O)OC` (stereo not given) yielded a growth inhibition of 14.9%. `O=[N+]([O-])c1ccc(N/N=C2\C=CCCC2)c([N+](=O)[O-])c1` gave a growth inhibition of 17.1%. `CCCCCCCNC1=C(O)c2ccccc2C(=O)C1=O` showed a growth inhibition of 6.2%.
